{
  "source": "PubChem BioAssay (NCATS)",
  "note": "Records with an inconclusive call do not appear. Unmarked numbers belong to inactive results. Active and inactive are the calls of the source. Calls follow the shape of the dose curve; as a rule, active = well fitted curve in either direction with a large enough effect (not every such curve was filed as active); inconclusive = small, poorly fitted or top-dose-only effect, or another doubt; inactive = flat fitted curve, though single readings scatter. % is scaled to controls: 0 for no effect and ±100 for the full control effect.",
  "data": [
    {"assay": "AP1 Signaling Pathway (AID 357);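 also: ME-180 reporter cells stimulated with EGF at its EC50 level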", "conditions": "ME-180 AP-1-bla reporter, EGF-induced, beta-lactamase ratio, 5 h; series mostly up to 17.2 µM; activity change, negative = inhibition: at the top concentration", "text": "NCGC Assay Overview: Activator protein-1 (AP-1), a transcription factor, plays an important role in tumor genesis by regulating genes involved in cell proliferation, differentiation, apoptosis, and angiogenesis. AP-1 activity is induced by a complex network of signaling pathways that involves extracellular signals, such as growth factors. The AP-1 protein complex formed from c-Fos and c-Jun binding to the AP-1 response element results in transcriptional activation of genes containing such elements within their promoter. Low molecular weight molecules have been discovered and developed to modulate various components of these signaling pathways, for example, MAP kinase inhibitors. However, many points of pathway modulation remain untested due to the lack of chemical probes making this signaling locus of general interest. Using a beta-lactamase reporter-gene under control of the AP-1 response element, a cell-based assay [CellSensor(TM) AP-1-bla ME-180 developed by Invitrogen Corp.] was used to measure EGF-induced signaling. Library compounds were measured for their ability to modulate positively or negatively the action of EC50 EGF on reporter gene activity. Compounds were screened in a titration series in 1536-well format. Positive and negative modulators were identified based on the AC50 values derived from the screening data.\nNCGC Assay Protocol Summary: 2500 cells/5uL in Opti-MEM medium containing 0.5% dialyzed FBS, 0.1 mM NEAA, 1 mM sodium pyruvate and 10 mM HEPES was dispensed into 1536-well plates and cells were cultured at 37 degrees Celsius overnight. […] After centrifugation at 1000 rpm for 2 seconds the plates were incubated at 37 degrees Celsius for 5 hours. 1 uL of CCF4-dye mixture was added to each well. After incubated at room temperature for 2.5 hours the plates were measured on an EnVision plate reader at Excitation 405nm, Emission1=460nm and Emission 2=530nm. The %Activity was determined from the ratio of 460nm/530nm.", "values": [
      {"smiles": "CCOC(=O)c1ncn2c1CN(C)C(=O)c1cc(F)ccc1-2", "activity change, negative = inhibition": "-19.6% [at 38 µM]"},
      {"smiles": "NC12CC3CC(CC(C3)C1)C2", "outcome": "inactive"},
      {"smiles": "NC(CO)C(=O)NNCc1ccc(O)c(O)c1O", "note": "(stereo not given)", "activity change, negative = inhibition": "-0.425%"},
      {"smiles": "CCCNCC(O)COc1ccccc1C(=O)CCc1ccccc1", "note": "(stereo not given)", "activity change, negative = inhibition": "6.72%"},
      {"smiles": "Cc1ccc(C(=O)Nc2ccc(S(=O)(=O)O)c3cc(S(=O)(=O)O)cc(S(=O)(=O)O)c23)cc1NC(=O)c1cccc(NC(=O)Nc2cccc(C(=O)Nc3cc(C(=O)Nc4ccc(S(=O)(=O)O)c5cc(S(=O)(=O)O)cc(S(=O)(=O)O)c45)ccc3C)c2)c1", "activity change, negative = inhibition": "-14.3% [at 38 µM]"},
      {"smiles": "Cc1cc(C(C)(C)C)cc(C)c1CC1=NCCN1", "outcome": "inactive"},
      {"smiles": "CC[N+](CC)(CC)CCOc1cccc(OCC[N+](CC)(CC)CC)c1OCC[N+](CC)(CC)CC", "outcome": "inactive"},
      {"smiles": "CN1CCC(=C2c3ccccc3C=Cc3ccccc32)CC1", "activity change, negative = inhibition": "25.3%"},
      {"smiles": "CN(C)C(=N)N=C(N)N", "activity change, negative = inhibition": "0.00568%"},
      {"smiles": "Clc1ccc2c(c1)C(N1CCNCC1)=Nc1ccccc1O2", "outcome": "inactive"},
      {"smiles": "NC(=O)OCC(COC(N)=O)c1ccccc1", "outcome": "inactive"},
      {"smiles": "O=C(c1ccc(OCCN2CCCCC2)cc1)c1c(-c2ccc(O)cc2)sc2cc(O)ccc12", "outcome": "inactive"},
      {"smiles": "CC(C)Cc1ccc(C(C)C(=O)O)cc1", "note": "(stereo not given)", "activity change, negative = inhibition": "-1.12%"},
      {"smiles": "NCCCCCC(=O)O", "outcome": "inactive"},
      {"smiles": "CC(C)C(=O)Nc1ccc([N+](=O)[O-])c(C(F)(F)F)c1", "outcome": "inactive"},
      {"smiles": "Cn1ccc2cc3c(cc21)CCN3C(=O)Nc1cccnc1", "activity change, negative = inhibition": "-7.16% [at 38 µM]"},
      {"smiles": "CS(=O)(=O)Nc1ccc([N+](=O)[O-])cc1Oc1ccccc1", "outcome": "inactive"},
      {"smiles": "CCc1cccc2c3c([nH]c12)C(CC)(CC(=O)O)OCC3", "note": "(stereo not given)", "activity change, negative = inhibition": "-7.33%"},
      {"smiles": "Nc1nc2c(ncn2COC(CO)CO)c(=O)[nH]1", "outcome": "inactive"},
      {"smiles": "CNCCCC12CCC(c3ccccc31)c1ccccc12", "outcome": "inactive"},
      {"smiles": "Nc1nnc(-c2cccc(Cl)c2Cl)c(N)n1", "outcome": "inactive"},
      {"smiles": "Cn1c(=O)c2[nH]cnc2n(C)c1=O", "outcome": "inactive"},
      {"smiles": "NCCS(=O)(=O)O", "activity change, negative = inhibition": "3.44% [at 38 µM]"},
      {"smiles": "CN1CCN(CCCN2c3ccccc3Sc3ccc(Cl)cc32)CC1", "outcome": "inactive"},
      {"smiles": "CCOC(=O)Nc1ccc(NCc2ccc(F)cc2)nc1N", "activity change, negative = inhibition": "-16% [at 38 µM]"},
      {"smiles": "O=C(c1ccc(F)cc1)C1CCN(CCn2c(=O)[nH]c3ccccc3c2=O)CC1", "outcome": "inactive"},
      {"smiles": "Cn1c(=O)c2c(ncn2C)n(C)c1=O", "activity change, negative = inhibition": "4.3% [at 38 µM]"},
      {"smiles": "O=C(Nc1ccc([N+](=O)[O-])cc1Cl)c1cc(Cl)ccc1O", "activity change, negative = inhibition": "-23.2% [at 38 µM]"},
      {"smiles": "O=C(CCCN1CCC(O)(c2ccc(Cl)cc2)CC1)c1ccc(F)cc1", "outcome": "inactive"},
      {"smiles": "O=c1[nH]cc(F)c(=O)[nH]1", "activity change, negative = inhibition": "12.4% [at 38 µM]"},
      {"smiles": "CCC1(c2ccccc2)C(=O)NCNC1=O", "outcome": "inactive"},
      {"smiles": "N[C@@H](Cc1c[nH]c2ccc(O)cc12)C(=O)O", "activity change, negative = inhibition": "6.76% [at 38 µM]"},
      {"smiles": "CN1CCN(C2=Nc3cc(Cl)ccc3Nc3ccccc32)CC1", "outcome": "inactive"},
      {"smiles": "CCOC(=O)C(C)(C)Oc1ccc(Cl)cc1", "activity change, negative = inhibition": "1.33% [at 38 µM]"},
      {"smiles": "OCCN1CCN(CCCN2c3ccccc3Sc3ccc(C(F)(F)F)cc32)CC1", "outcome": "inactive"},
      {"smiles": "O=C(C1CCCCC1)N1CC(=O)N2CCc3ccccc3C2C1", "note": "(stereo not given)", "outcome": "inactive"},
      {"smiles": "Cc1cn([C@H]2C[C@H](N=[N+]=[N-])[C@@H](CO)O2)c(=O)[nH]c1=O", "activity change, negative = inhibition": "14.7%"},
      {"smiles": "Cn1cnc2c1c(=O)[nH]c(=O)n2C", "outcome": "inactive"},
      {"smiles": "Cc1cn([C@H]2C=C[C@@H](CO)O2)c(=O)[nH]c1=O", "activity change, negative = inhibition": "1.06%"},
      {"smiles": "O=c1c(-c2ccc(O)cc2)coc2cc(O)cc(O)c12", "activity change, negative = inhibition": "-15.1% [at 38 µM]"}
    ]}
  ]
}
